KCNQ2 inh: rat KCNQ2 potassium channel inhibitors, primary screen, cell-based, CHO-K1, FluxOR thallium flux, B-score; Potassium voltage-gated channel subfamily KQT member 2 (Rattus norvegicus), O88943; 20 min; stronger effect = lower value; B-score at 10 µM; hit rate 1.1% among 310,000;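 active means fluorescence ratio B-score at most minus 3 library SDs, with starting brightness B-score within 2 library SDs, cut at about -5.5 in these data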
Target sequence (O88943 whole entry, looked up): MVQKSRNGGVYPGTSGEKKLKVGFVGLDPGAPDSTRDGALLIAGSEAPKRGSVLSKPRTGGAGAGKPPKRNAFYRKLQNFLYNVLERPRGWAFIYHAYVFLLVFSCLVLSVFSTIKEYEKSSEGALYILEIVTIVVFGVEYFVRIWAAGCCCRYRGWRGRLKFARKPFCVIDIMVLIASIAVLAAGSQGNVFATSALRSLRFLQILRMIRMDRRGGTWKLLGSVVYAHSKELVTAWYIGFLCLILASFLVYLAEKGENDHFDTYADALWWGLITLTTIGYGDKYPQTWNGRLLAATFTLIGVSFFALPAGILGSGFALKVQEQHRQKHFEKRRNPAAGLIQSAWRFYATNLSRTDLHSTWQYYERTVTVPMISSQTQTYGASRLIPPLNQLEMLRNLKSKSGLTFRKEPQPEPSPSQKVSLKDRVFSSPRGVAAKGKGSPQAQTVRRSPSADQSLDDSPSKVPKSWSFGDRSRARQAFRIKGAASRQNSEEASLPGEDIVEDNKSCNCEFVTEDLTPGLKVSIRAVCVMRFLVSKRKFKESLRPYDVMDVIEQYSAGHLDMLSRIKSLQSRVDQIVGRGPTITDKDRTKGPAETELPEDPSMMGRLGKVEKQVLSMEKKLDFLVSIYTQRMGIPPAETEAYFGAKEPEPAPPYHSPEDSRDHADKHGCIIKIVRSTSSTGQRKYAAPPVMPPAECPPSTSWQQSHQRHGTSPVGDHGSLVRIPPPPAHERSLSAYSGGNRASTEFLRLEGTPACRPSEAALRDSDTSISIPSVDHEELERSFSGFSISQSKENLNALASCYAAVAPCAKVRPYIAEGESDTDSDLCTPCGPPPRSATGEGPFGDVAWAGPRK
KCNQ2 enhance: potentiators of rat KCNQ2 potassium channel; Potassium voltage-gated channel subfamily KQT member 2 (Rattus norvegicus), O88943; CHO-K1 KCNQ2, FluxOR thallium flux fluorescence; stronger effect = higher value; B-score at 10 µM; hit rate 0.54% among 310,000;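 active means fluorescence ratio B-score at least 3 SD of library B-scores, with initial fluorescence B-score within 3 of them, cut at about 5.3 in these data; same plate scores as AID 2156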;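 further: B-score of peak minus minimum over baseline fluorescence ratio after K+ and Tl+ stimulus; positive B-score means potentiation of KCNQ2 with more thallium influx and brighter signal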
Of the large screens only hits and unclear results are named; the others gave an inactive call. An excerpt weighted towards active compounds, which were near 1.6% of everything screened.

COc1ccccc1Nc1nc(N)nc(CN2CCN(c3ccccc3)CC2)n1	none
Cc1ccc2c(c1)N(C(=O)CCC(=O)N1CCN(c3cccc(C)c3C)CC1)CCO2	KCNQ2 inh -5.7
CCOc1ccc(S(=O)(=O)N2CCN(c3ccc(C)cc3C)CC2)cc1	KCNQ2 inh -7
Cc1csc(=O)n1CCC(=O)OCC(=O)Nc1cccc(C#N)c1	none (no result: KCNQ2 enhance)
CCN(CC)S(=O)(=O)c1ccc(N2CCCCC2)c(C(=O)Nc2ccccc2N2CCOCC2)c1	KCNQ2 inh -8
O=C(NCCOc1ccc(F)cc1)C1CCC(=O)N(CC2CCCCC2)C1 (configuration not stated)	none
COc1cccc([C@@H]2Oc3ccc(OC)cc3C(=O)[C@H]2OC(=O)N[C@H](C)C2CCCCC2)c1	KCNQ2 inh -6.81
COc1cc(C(=O)Nc2sc(C)c(C)c2C(=O)O)cc(OC)c1OC	none
COc1ccc(-c2ccc(-c3nnc(-c4cc(OC)ccc4OC)o3)cc2)cc1	none
CC(=O)COC(=O)CCc1nc2ccccc2[nH]c1=O	none
Cc1cc(C(=O)CSc2ccc(F)cc2)cc(C)c1OC(=S)N(C)C	KCNQ2 inh -6
O=C(Nc1ccc2c(c1)OCCO2)c1cc2sccc2n1Cc1ccccc1	none (no result: KCNQ2 enhance)
Nc1ccc(C(=O)Nc2ccccc2C(=O)O)cc1	none
CCCCN(C)C(=O)CC(NS(=O)(=O)c1ccc(NC(C)=O)cc1)C(C)C (configuration not stated)	none (no result: KCNQ2 enhance)
O=C(Nc1ccccc1O)C(c1ccccc1)c1ccccc1	KCNQ2 inh -6.5
CCOc1ccc(NC(=S)N2CCC(C(O)(c3ccccc3)c3ccccc3)CC2)cc1	KCNQ2 enhance 6.5
COC(=O)c1ccccc1NC(=O)c1ccccc1N(C)S(=O)(=O)c1ccccc1	none (no result: KCNQ2 enhance)
O=C(Oc1c(CN2CCOCC2)cc(Cl)c2cccnc12)c1cccs1	none (no result: KCNQ2 enhance)
O=C(O)CC/C(=N/NC(=O)CNC(=O)C(c1ccccc1)c1ccccc1)c1ccccc1	none
O=C(c1ccccc1)c1ccc(OCCn2cnc3ccccc3c2=O)cc1	none
NS(=O)(=O)c1ccc(CNC(=S)Nc2ccc(F)c(Cl)c2)cc1	none (no result: KCNQ2 enhance)
NC(=O)C1CCN(C(=O)COc2ccc3ccccc3c2Br)CC1	none (no result: KCNQ2 enhance)
O=C1N=C(N2CCOCC2)S/C1=C\c1cccs1	KCNQ2 enhance 8.8
C=CCN(CC=C)C(=S)NC(=O)c1ccc(C)c(Br)c1	KCNQ2 enhance 24
COc1ccc(S(=O)(=O)Nc2cc(Cl)ccc2OC)cc1	none (no result: KCNQ2 enhance)
Cc1ccc(CNC(=O)C2CC3Cn4c(nc5ccccc54)C3N2C)o1 (configuration not stated)	none (no result: KCNQ2 enhance)
N#Cc1ccc(NC(=O)CSc2cn[nH]n2)cc1	none (no result: KCNQ2 enhance)
COc1cc(C=O)ccc1OCCOCCOc1ccc(Cl)cc1	none (no result: KCNQ2 enhance)
CCN(CC)c1ccc(NC(=O)c2ccco2)cc1	none
CC(C)(Oc1ccc(Cl)cc1)C(=O)OCC(=O)N1CCCC1	none (no result: KCNQ2 enhance)
O=C(c1ccc(Cl)c(Cl)c1)N1CCC(=O)N(C(CO)Cc2ccccc2)CC1 (configuration not stated)	none
C/C(=C\C(=S)Nc1ccccc1)Nc1cccc2ccccc12	none (no result: KCNQ2 enhance)
Cc1ccc(S(N)(=O)=O)cc1NC(=O)C1CC2CCC1C2 (configuration not stated)	none (no result: KCNQ2 enhance)
CCCNC(=O)C1CCC(CNS(=O)(=O)c2ccc3c(c2)N(C(C)=O)CCO3)CC1 (configuration not stated)	none (no result: KCNQ2 enhance)
FC(F)(F)c1ccc(-c2csc(-c3ccno3)n2)cc1	none (no result: KCNQ2 enhance)
CCc1cccc(CC)c1NC(=O)c1ccccc1CCc1ccccc1	KCNQ2 inh -6.1
Cc1cccc(N2CCN(C(=O)c3ccc(N4CCCC4=O)cc3)CC2C)c1 (configuration not stated)	none
COc1ccccc1N1N=C(c2ccc([N+](=O)[O-])cc2)CC1c1ccccc1 (configuration not stated)	KCNQ2 inh -6.9
Cc1ccc(N2CC(C(=O)OCC(=O)C(C)(C)C)CC2=O)cc1 (configuration not stated)	none (no result: KCNQ2 enhance)
COc1ncnc2c1sc1nc(-c3ccccc3)c3c(c12)CCCC3	none
Cc1cccc(CSc2nnc(-c3cccs3)n2Cc2ccco2)c1	KCNQ2 inh -6.1
CC(C)(C)Nc1nc(SCc2ccccc2)nc(N2CCOCC2)n1	none (no result: KCNQ2 enhance)
Cc1ccccc1Nc1nc(N)nc(CSCC(=O)Nc2cccc(Br)c2)n1	KCNQ2 enhance 27
CC(=O)c1cccc(OCC(O)CNCCc2ccc(Cl)cc2)c1 (configuration not stated)	none
CC1CC(C)CN(C(=O)c2ccc3c(c2)N(Cc2ccccc2)CCS3)C1 (configuration not stated)	KCNQ2 inh -6.19
CN(C)c1ccc(C=NCCC2(c3ccccc3)CCOC(C)(C)C2)cc1 (configuration not stated)	none
Cc1cc(C)nc(NCC(O)COc2ccccc2C)n1 (configuration not stated)	KCNQ2 inh -5.9
CCOC(=O)COc1nc(-c2ccccc2)cc(-c2ccco2)c1C#N	none
CC(=NCc1cccc(Cl)c1)c1nc(-c2ccco2)oc1O	none (no result: KCNQ2 enhance)
O=C(N/N=C\c1ccc([N+](=O)[O-])s1)C1COc2ccccc2O1 (configuration not stated)	none (no result: KCNQ2 enhance)
CC1CCN(c2nc(CN3CCCCC3)nc3scc(-c4ccccc4)c23)CC1	none (no result: KCNQ2 enhance)
CC(C)(C)C(=O)Nc1nc(-c2ccccc2)ns1	none
CCc1nn(C(C)C(=O)N2CC(C)CC(C)C2)c(=O)c2cc3occc3n12 (configuration not stated)	KCNQ2 inh -8.1
O=C(OCC(=O)N(CCc1ccccc1)Cc1ccccc1)c1ccccc1NCCO	KCNQ2 inh -6.5
COc1cccc(CNc2cccc3cccnc23)c1O	none (no result: KCNQ2 enhance)
CC1CCN(c2ccccc2NC(=O)c2cc([N+](=O)[O-])ccc2N2CCOCC2)CC1	KCNQ2 inh -5.7
N#Cc1ccc(NC(=O)N2CCC(c3nc4c(nnn4Cc4cccc(Cl)c4)c(=O)[nH]3)CC2)cc1	KCNQ2 inh -7.5
Cc1ccc(-c2nn(-c3ccccc3)cc2NC(=O)c2ccccc2)cc1	KCNQ2 inh -5.7
CCNc1ccc(Br)cc(C(=O)/C=C/c2ccc(Cl)cc2Cl)c1=O	KCNQ2 inh -5.82
CC(C)N(Cc1nc(-c2ccc(Cl)cc2)no1)C(=O)CCC1CCCC1	KCNQ2 inh -6.2
CNC(=O)N(O)C1N(/N=C/c2ccc(SC)cc2)C(=S)SC1(C)C (configuration not stated)	none (no result: KCNQ2 enhance)
Cc1ccc(S(=O)(=O)N2CCC(=O)N(C(COCc3cccc(C)c3)Cc3ccccc3)CC2)cc1 (configuration not stated)	KCNQ2 inh -6.45
Cc1ccc(C)c(C(=O)CCC(=O)NCc2ccc(Cl)cc2)c1	KCNQ2 inh -6
O=C(COc1ccc(-c2nnc(N3CCCCC3)c3ccccc23)cc1)N1CCCCC1	none (no result: KCNQ2 enhance)
CNC(=O)c1ccc(-c2sc3nc(N4CCOCC4)c4c(c3c2N)CC(C)(C)OC4)o1	none
CCCCn1nnnc1SCC(=O)c1ccc(C)c(C)c1	none (no result: KCNQ2 enhance)
c1ccc(C2C/C(=N\N3CCOCC3)c3ccccc3O2)cc1 (configuration not stated)	none (no result: KCNQ2 enhance)
CCN(CC)S(=O)(=O)c1ccc(N2CCCCC2)c(NC(=O)/C=C/c2cc(OC)c(OC)c(OC)c2)c1	KCNQ2 inh -6.4
CC(=O)Nc1ccc(NC(=O)c2ccccc2N(C)S(=O)(=O)c2ccc(C)cc2)cc1	none
CCCCN(C(=O)c1c(C)noc1C)c1c(N)n(CCCC)c(=O)[nH]c1=O	none (no result: KCNQ2 enhance)
CCOc1ccc2c(c1)C(C)=CC(C)(C)N2S(=O)(=O)c1ccc(F)cc1	none (no result: KCNQ2 enhance)
COc1cc(NS(=O)(=O)c2ccc3c(c2)oc(=O)n3C)cc(OC)c1OC	none (no result: KCNQ2 enhance)
CC(C)OC(=O)c1ccc(NC(=O)CSc2nc3ncccc3[nH]2)cc1	none (no result: KCNQ2 enhance)
COc1ccc(CCNC(=O)C2CC(=O)N(C3CCCC3)C2)cc1OC (configuration not stated)	none
CC(C)[C@H](NC(=O)c1ccccc1)C(=O)OCC(=O)NCCc1ccc(F)cc1	none (no result: KCNQ2 enhance)
O=C(COc1ccc2c3c(c(=O)oc2c1)CCC3)NCCN1CCOCC1	none
Clc1ccc(-c2nnc(-c3ccccc3)c(-c3ccccc3)n2)cc1	KCNQ2 inh -6.24
